Compound activity deposited in PubChem by several laboratories.
Autofluor counter: compound fluorescence in toxin protease inhibitor counterscreen | compound autofluorescence counterscreen, microsphere flow cytometry; hits give high values | fluorescence intensity (no concentration beside the values) | 360,000 compounds, 3.1% hits | AID 624483; in the data active = fluorescence intensity above about 16000; inconclusive = no clear call, values can overlap the other calls
BoNT F protease: blocks Botulinum neurotoxin F light chain protease; Multiplex microsphere protease cleavage assay, flow cytometry; inhibition, % at 10 µM; 360,000 compounds, 0.22% hits; AID 588497; in the data active = inhibition above about 35%, passing the limit was not always enough; inconclusive = no clear call, values can overlap the other calls; note: plate controls were buffer without enzyme for full effect and enzyme alone for no effect
PriA SSB inh: blocks PriA binding to SSB C-terminal tail; AlphaScreen SSBct-PriA binding, biotinylated peptide; inhibition, % at 33 µM; 430,000 compounds, 0.6% hits; in the data active = inhibition mostly above about 37%, no sharp cut-off; inactive = mostly below about 20%;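 note: plate controls were negative control peptide for no effect and reference peptide for full effect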
BoNT A protease: blocks Botulinum neurotoxin A light chain protease; multiplex microsphere protease substrate cleavage, flow cytometry; inhibition, % at 10 µM; 360,000 compounds, 0.17% hits; AID 588499; note: plate controls were buffer without enzyme for full effect and enzyme alone for no effect
Anthrax LF inh2: blocks Bacillus anthracis lethal factor protease; inhibition, % at 10 µM; P15917; 360,000 compounds, 0.12% hits; multiplex microsphere protease cleavage assay, LF; note: plate controls were buffer without enzyme for full effect and enzyme alone for no effect
Target sequence (P15917 whole entry, looked up): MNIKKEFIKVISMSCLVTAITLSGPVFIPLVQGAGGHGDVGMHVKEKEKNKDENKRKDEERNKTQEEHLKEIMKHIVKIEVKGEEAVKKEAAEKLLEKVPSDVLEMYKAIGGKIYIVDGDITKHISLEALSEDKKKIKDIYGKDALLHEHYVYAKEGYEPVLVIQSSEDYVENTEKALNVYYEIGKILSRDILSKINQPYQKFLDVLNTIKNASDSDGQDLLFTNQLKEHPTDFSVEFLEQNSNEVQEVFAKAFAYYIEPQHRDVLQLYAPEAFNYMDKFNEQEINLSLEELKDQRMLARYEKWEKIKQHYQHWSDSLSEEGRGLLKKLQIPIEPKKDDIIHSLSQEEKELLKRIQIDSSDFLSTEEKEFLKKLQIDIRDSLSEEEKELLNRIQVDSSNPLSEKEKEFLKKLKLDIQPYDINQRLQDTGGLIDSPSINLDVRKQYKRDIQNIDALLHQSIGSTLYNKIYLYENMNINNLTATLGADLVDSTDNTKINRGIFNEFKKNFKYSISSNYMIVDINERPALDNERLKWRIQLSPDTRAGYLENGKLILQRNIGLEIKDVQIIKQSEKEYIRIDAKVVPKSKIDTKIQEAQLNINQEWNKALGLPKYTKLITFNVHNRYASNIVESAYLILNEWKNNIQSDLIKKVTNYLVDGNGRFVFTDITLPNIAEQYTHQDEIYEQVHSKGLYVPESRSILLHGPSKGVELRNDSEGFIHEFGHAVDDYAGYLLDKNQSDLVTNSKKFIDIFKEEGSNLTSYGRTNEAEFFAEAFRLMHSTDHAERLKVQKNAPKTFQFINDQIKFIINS
* = called active by the depositor; u = inconclusive; x = no result shown. Sampled rows, rich in hits. Any-hit rate of the full collection: about 3.1%. Cut-off read from the data, not from the text of the source, unless noted: active = inhibition above about 30%; inconclusive = no clear call, values can overlap the other calls; inactive = below that.

SMILES	Autofluor counter	BoNT F protease	PriA SSB inh	BoNT A protease	Anthrax LF inh2
CCCCn1c2ccc(C)cc2c2nc3ccccc3nc21	x	x	-19	x	x
CN(C)c1ccc(/C=C(\C#N)C(=O)Nc2nc3c(s2)CCN(Cc2ccccc2)C3)cc1	10915	58*	-24	16	8
COCC(C)NCc1ccc(C)cc1C (stereo not drawn)	18417*	0	-3	4	0
Cc1ccc(/C=N/n2c(C)n[nH]c2=S)o1	22498*	3	x	1	0
CSc1cccc2sc(N(Cc3cccnc3)C(=O)c3cccc(N4C(=O)CCC4=O)c3)nc12	x	x	-25	x	x
O=C(CSC1=NNC(c2ccccn2)S1)Nc1ccccc1 (stereo not drawn)	3225	u	87*	3	-6
O=C(Nc1cccc(-c2ccc(N3CCCC3)nn2)c1)c1ccccc1Cl	x	x	4	x	x
COc1ccc2ccccc2c1-c1sc(Nc2ccccc2)n[n+]1-c1ccc(F)cc1	3807	-16	39*	2	0
Cn1c(SCc2cccc3ccccc23)nnc1-c1ccco1	2599	-4	10	0	1
Oc1ccc(CNc2ncccn2)c2cccnc12	x	x	76*	x	x
COC(=O)[C@@H]1C[C@@]2(O)[C@@H](O)[C@@H](O)[C@@H](O)C[C@H]2N1Cc1cc(OC)cc(OC)c1	2793	3	101*	1	1
O=C(Oc1c(Cl)cc(Cl)c2cccnc12)c1cccs1	3487	-1	-39	-2	1
CCOc1cc(S(=O)(=O)n2cc(-c3ccc(F)cc3)c(N)n2)cc(OCC)c1OCC	2809	-9	1	1	-2
CN(C)S(=O)(=O)c1ccc(C(=O)NCCOc2ccc(F)cc2)cc1	24248*	-7	-23	-5	-3
Cc1ccc2oc3nc(C)c(C(=O)Nc4cccc(C(F)(F)F)c4)cc3c(=O)c2c1	22965*	2	-12	u	-3
Cc1ccccc1-c1nc2ccccc2c(=O)n1N=Cc1ccccc1[N+](=O)[O-]	x	x	-1	x	x
Cc1cc(=O)[nH]c(SCCOc2ccc(OC(C)C)cc2)n1	4312	-14	-10	0	5
CC(C)(C)NC(=O)c1ccc2c(c1)C(=O)N(C1CCCCC1)C2=O	16466*	-3	-3	-2	-6
O=C(Cc1ccc(F)cc1)NCCS(=O)(=O)N1CCN(c2cccc(Cl)c2)CC1	x	x	38*	x	x
COC1(CNC(=O)C2COc3ccccc3O2)CCSC1 (stereo not drawn)	x	x	-1	x	x
CC(=O)NC(C)C12CC3CC(CC(CC(=O)O)(C3)C1)C2 (stereo not drawn)	10629	8	-9	0	1
O=S(=O)(Cl)/C=C/c1ccccc1	x	x	5	x	x
O=C1NC2(CCCC2)N=C1c1ccc(Cl)cc1	23960*	-2	-24	-2	0
Cc1ccc(S(=O)(=O)Nc2ccc(NC(=O)CN3CCCCC3)c(Cl)c2)cc1	19818*	2	-2	1	-10
O=C(Cn1cncn1)Nc1cc(N2CCOCC2)ncn1	x	x	-11	x	x
SMILES	Autofluor counter	BoNT F protease	PriA SSB inh	BoNT A protease	Anthrax LF inh2
CCCOc1ccc(CSc2nc3ccccc3[nH]2)cc1	22003*	3	-28	u	-5
O=C(/C=C/c1ccccc1)Nc1ccc(OC(F)F)cc1	x	x	-16	x	x
CC(C)CNC(=O)COC(=O)c1c2c(nc3ccccc13)/C(=C/c1cccs1)CC2	8338	18	-10	31*	24
COC(=O)c1ccc(-n2c(C)ccc2-c2ccccc2)cc1	8175	-10	-4	-1	-4
COc1ccc(C2c3c4c(n(C)c3CCN2C)CCN(C)C4c2ccc(OC)cc2)cc1 (stereo not drawn)	16735*	-1	10	-1	-2
O=C(NCCc1ccccc1)NCCn1ccnc1-c1ncccn1	x	x	96*	x	x
CN(C)CC#CCNC(=O)c1ccc2nsnc2c1	x	x	0	x	x
Cc1c(Cl)cccc1NC(=O)C(=O)NCCc1ccc(N2CCCC2)cc1	x	x	-13	x	x
CCN(CC)CCNC(=O)CCn1c(=S)[nH]c2cc3c(cc2c1=O)OCO3	5237	-2	-2	0	-2
C=CCOc1ccc(NC(=O)C(=O)NCCCn2ccnc2)cc1	19499*	7	-2	4	-1
Cc1cc(C)nc(NS(=O)(=O)c2ccc(NC(=O)CCN3C(=O)c4ccccc4C3=O)cc2)n1	16582*	-4	-14	-2	0
Cc1cccc(N2CCN(C(=O)c3cn(C)c(=O)c4c3c3ccccc3n4C)CC2)c1C	23203*	0	8	0	-3
CC1CCN(c2cc(NC(=O)CSc3ccncc3)ncn2)CC1	x	x	3	x	x
CCOC(=O)c1c(NC(C)=O)sc2c(O)cccc12	21384*	-6	-3	-5	0
NC(=O)c1oc2ccccc2c1NC(=O)CCCS(=O)(=O)c1ccccc1	x	x	-11	x	x
Cn1c(=O)n(-c2cccc(Cl)c2)c(=O)c2c3c(sc21)COC(C)(C)C3	17764*	-5	-3	-3	-1
Cc1ccc(NC(=O)CC2NCCNC2=O)cc1 (stereo not drawn)	3699	4	-2	0	-2
COc1cccc(-c2cc(=O)n(CC(=O)Nc3ccc(F)cc3Cl)c(C)n2)c1	x	x	1	x	x
O=C(NCc1ccc2c(c1)OCO2)c1ccc(COc2cc(Cl)ccc2Cl)o1	18111*	18	-12	10	1
Oc1ccccc1OCc1nc2ccccc2s1	22098*	0	-14	2	-4
O=C(NCCCCCCNC(=O)c1ccc(Br)s1)c1ccc(Br)s1	23002*	0	-2	0	0
CCOC(=O)N1CCN(C(=O)c2ccc3c(=O)n(Cc4ccccc4OC)c(=S)[nH]c3c2)CC1	16581*	0	7	0	-3
CCOC(=O)c1ccccc1OCc1cc(C=Nn2cnnc2)ccc1OC	x	x	-1	x	x
O=C(NCc1ccc(Cl)cc1)c1noc2c1CCCC2	8038	-4	-12	-1	-6
O=C(Cn1cnc2ccccc21)NCc1ccccc1	21986*	2	-14	1	-12
SMILES	Autofluor counter	BoNT F protease	PriA SSB inh	BoNT A protease	Anthrax LF inh2
O=C(NCCC(O)c1cccs1)c1ccsc1 (stereo not drawn)	x	x	-11	x	x
CCCCCOC(=O)CCN1C(=O)/C(=C2\SC(=S)N(CCC(=O)OCCCCC)C2=O)SC1=S	3092	21	-12	40*	14
Cc1oc(-c2ccccc2)nc1CSc1nc2ccccc2c(=O)n1CCCN1CCCC1=O	x	x	5	x	x
COc1ccc(C2SCC(=O)Nc3c2c(=O)[nH]n3C2CCCCCC2)cc1 (stereo not drawn)	5946	-6	-14	0	-6
COc1ccc(CC(=O)NNC(=O)c2ccc(SCc3cc(F)ccc3F)c([N+](=O)[O-])c2)cc1	22474*	1	-6	0	-1
COc1ccc(C[C@H]2CN3C(=NC[C@@H]3Cc3ccc(O)cc3)N2CCNC(=O)c2ccc(C)c(Br)c2)cc1	4397	-38	42*	0	-7
CCOc1ccccc1NC(=O)c1ccc(F)c(S(=O)(=O)N2CCC3(CC2)OCCO3)c1	17156*	-6	-4	u	0
CC(=O)NS(=O)(=O)c1ccc(NC(=O)c2ccc(COc3cccc4c3OC(C)(C)C4)cc2)cc1	x	x	-4	x	x
O=C(Cc1ccccc1)Nc1nc(=O)c2ccccc2s1	2315	0	2	0	2
COc1ccc(-c2[nH]ncc2-c2cnn(-c3ccccc3)c2)c(O)c1	22408*	-4	13	0	-1
CCCN1CCCc2cc(CCNC(=O)CC(C)(C)C)ccc21	x	x	58*	x	x
